Laboratory results reported in PubChem BioAssay (NCATS).
Several values for one entry are separate records, joined by “and”; a condition that tells them apart may be missing. Identical values can stand only once.

What was measured:
[1] = qHTS profiling of the MIPE4 collection as inhibitors of Plasmodium falciparum (3D7) proliferation (AID 743344);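 also: scaled between DMSO vehicle wells and 0.29 µM artemisinin as full inhibition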; conditions: P. falciparum 3D7 in erythrocytes, SYBR Green DNA fluorescence, 72 h; at 28.5 µM unless noted
How it was run: (§1)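 Parasite DNA was quantified by SYBR Green I fluorescence (ex 485, em 535 nm) after overnight lysis in saponin/Triton buffer at room temperature. Cultures at 0.3% parasitemia and 2.5% hematocrit were first exposed to compound for 72 h at 37 C; signals were normalised to artemisinin (0.29 uM) and vehicle wells.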

[2] = qHTS profiling of the MIPE4 collection as inhibitors of Plasmodium falciparum (DD2) proliferation (AID 743345); conditions: P. falciparum Dd2 in erythrocytes, SYBR Green DNA, 72 h
How it was run: as §1

[3] = qHTS profiling of the MIPE4 collection as inhibitors of Plasmodium falciparum (DD2) proliferation (Rep 2) (AID 743346); conditions: P. falciparum Dd2 in erythrocytes, SYBR Green DNA, 72 h
How it was run: as §1

[4] = qHTS profiling of the MIPE4 collection as inhibitors of Plasmodium falciparum (HB3) proliferation (AID 743347);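 also: plate controls were DMSO vehicle wells for no effect and artemisinin wells for full effect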; conditions: P. falciparum HB3 in erythrocytes, SYBR Green DNA, 72 h
How it was run: as §1

[5] = High-throughput drug toxicity screening in the BPDCN cell line Gen2.2 (AID 1224824); conditions: Gen2.2 BPDCN cells; at 45.8 µM (top of the series) unless noted;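 also: cells exposed to compounds for 48 h before reading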
How it was run: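 Gen2.2, 500 cells/well, phenol red-free RPMI/10% FBS/Pen-Strep; 48 h cpd, 37 °C/5% CO2; CTG lum, 15 min RT. Norm: DMSO = 100%, bortezomib 9.2 uM final = 0%.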

[6] = High-throughput drug toxicity screening in the BPDCN cell line Cal-1 (AID 1224825); conditions: Cal-1 BPDCN cell viability, qHTS; at 45.8 µM (top of the series) unless noted;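 also: cells exposed to compounds for 48 h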
How it was run: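 Percent activity derived from CellTiter-Glo luminescence, scaling DMSO to 100% and 9.2 uM final bortezomib to 0%. BPDCN Cal-1 cells (500/well, RPMI plus 10% FBS) incubated with compounds 48 hours at 37C before reading.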

[7] = at 28.5 µM unless noted

## COCCOc1ccc2c(c1)ncn2-c1ccc2cccc(N3CCC(N)CC3)c2n1
[1]
  parasite growth, % of DMSO control: 5.56%
[2]; [7]
  parasite growth remaining, % of DMSO control (lower = more inhibition): 7.14%
[3]; [7]
  parasite growth, % of control (lower = inhibition): 13.1%
[4]; [7]
  growth, % of control: 4.14%
[5]
  cell viability, % of control (lower = more cytotoxic): 3.06%
[6]
  viability (% of control): 1.98%

## Cc1ccc(CN2CCNCC2)cc1NC(=O)CNc1ccc(F)c(F)c1
[1]
  parasite growth, % of DMSO control: 55.3%
[2]; [7]
  parasite growth remaining, % of DMSO control (lower = more inhibition): 103%
[3]; [7]
  parasite growth, % of control (lower = inhibition): 63%
[4]; [7]
  growth, % of control: 60.8%
[5]
  cell viability, % of control (lower = more cytotoxic): 124%
[6]
  viability (% of control): 103%

## O=C(Nc1nc2cccc(-c3ccc(CN4CCS(=O)(=O)CC4)cc3)n2n1)C1CC1
[2]; [7]
  parasite growth remaining, % of DMSO control (lower = more inhibition): 97.6%
[3]; [7]
  parasite growth, % of control (lower = inhibition): 62.8%
[4]; [7]
  growth, % of control: 73.9%
[5]
  cell viability, % of control (lower = more cytotoxic): 107%
[6]
  viability (% of control): 9.42%

## O=c1c2ccccc2nc2n1CCc1c-2[nH]c2ccccc12
[2]; [7]
  parasite growth remaining, % of DMSO control (lower = more inhibition): 88.1%
[3]; [7]
  parasite growth, % of control (lower = inhibition): 167%
[4]; [7]
  growth, % of control: 85.6%
[5]
  cell viability, % of control (lower = more cytotoxic): 35%
[6]
  viability (% of control): 72.9%

## Cc1cc(Nc2cc(CN3CCOCC3)c3nc(C)c(Cc4ccc(Cl)cc4F)n3n2)n[nH]1
[2]; [7]
  parasite growth remaining, % of DMSO control (lower = more inhibition): 7.86%
[3]; [7]
  parasite growth, % of control (lower = inhibition): 12.5%
[4]; [7]
  growth, % of control: 5.44%
[5]
  cell viability, % of control (lower = more cytotoxic): 4.25%
[6]
  viability (% of control): 2.99%

## COC(=O)C1=C(C)NC(C)=C(C(=O)OCCN2CCN(C(c3ccccc3)c3ccccc3)CC2)C1c1cccc([N+](=O)[O-])c1 (configuration not stated)
[2]; [7]
  parasite growth remaining, % of DMSO control (lower = more inhibition): 45.6%
[3]; [7]
  parasite growth, % of control (lower = inhibition): 43.1%
[4]; [7]
  growth, % of control: 18.9%
[5]
  cell viability, % of control (lower = more cytotoxic): 126%
[6]
  viability (% of control): 108%

## O=C(O)Cn1nnc(-c2cc(N3CCC(Oc4cc(F)ccc4Br)CC3)no2)n1
[2]; [7]
  parasite growth remaining, % of DMSO control (lower = more inhibition): 127%
[3]; [7]
  parasite growth, % of control (lower = inhibition): 83.7%
[4]; [7]
  growth, % of control: 95.6%
[5]
  cell viability, % of control (lower = more cytotoxic): 231%
[6]
  viability (% of control): 114%

## COC(=O)Nc1nc2ccc(C(=O)c3ccc(F)cc3)cc2[nH]1
[2]; [7]
  parasite growth remaining, % of DMSO control (lower = more inhibition): 96.2%
[3]; [7]
  parasite growth, % of control (lower = inhibition): 69.2%
[4]; [7]
  growth, % of control: 61.7%
[5]
  cell viability, % of control (lower = more cytotoxic): 78.4%
[6]
  viability (% of control): 25%

## CCC1=C[C@@H]2CN(C1)Cc1c([nH]c3ccccc13)[C@@](C(=O)OC)(c1cc3c(cc1OC)N(C)[C@@H]1[C@@](O)(C(=O)OC)[C@H](OC(C)=O)[C@]4(CC)C=CCN5CC[C@]31[C@@H]54)C2
[2]; [7]
  parasite growth remaining, % of DMSO control (lower = more inhibition): 7.41%
[3]; [7]
  parasite growth, % of control (lower = inhibition): 20.6%
[4]; [7]
  growth, % of control: 8.82%
[5]
  cell viability, % of control (lower = more cytotoxic): 28.9%
[6]
  viability (% of control): 14.5%

## COc1c(N2C[C@@H]3CCCN[C@H]3C2)c(F)cc2c(=O)c(C(=O)O)cn(C3CC3)c12
[2]; [7]
  parasite growth remaining, % of DMSO control (lower = more inhibition): 76.4%
[3]; [7]
  parasite growth, % of control (lower = inhibition): 31.4% and 104%
[5]
  cell viability, % of control (lower = more cytotoxic): 73.3%
[6]
  viability (% of control): 71.9%

## COc1ccc(-n2nc(C(N)=O)c3c2C(=O)N(c2ccc(N4CCCCC4=O)cc2)CC3)cc1
[1]
  parasite growth, % of DMSO control: 53.4%
[2]; [7]
  parasite growth remaining, % of DMSO control (lower = more inhibition): 82.6%
[3]; [7]
  parasite growth, % of control (lower = inhibition): 61.9%
[4]; [7]
  growth, % of control: 83.4%
[5]
  cell viability, % of control (lower = more cytotoxic): 150%
[6]
  viability (% of control): 104%

## O=C(Nc1cn[nH]c1-c1nc2ccc(CN3CCOCC3)cc2[nH]1)NC1CC1
[1]
  parasite growth, % of DMSO control: 5.31%
[2]; [7]
  parasite growth remaining, % of DMSO control (lower = more inhibition): 12.9%
[3]; [7]
  parasite growth, % of control (lower = inhibition): 8.07%
[4]; [7]
  growth, % of control: 4.19%
[5]
  cell viability, % of control (lower = more cytotoxic): 4.46%
[6]
  viability (% of control): 3.55%

## CC(C)c1nn(-c2c(Cl)cccc2Cl)c2nc(Cc3ccc(OCCO)cc3)[nH]c(=O)c12
[1]
  parasite growth, % of DMSO control: 20.8%
[2]; [7]
  parasite growth remaining, % of DMSO control (lower = more inhibition): 62%
[3]; [7]
  parasite growth, % of control (lower = inhibition): 27.3%
[4]; [7]
  growth, % of control: 21.7%
[5]
  cell viability, % of control (lower = more cytotoxic): 3.64%
[6]
  viability (% of control): 2.52%

## CN1CCN(Cc2ccc(NC(=O)Nc3ccc(Oc4cc(NC(=O)C5CC5)ncn4)cc3)cc2C(F)(F)F)CC1
[2]; [7]
  parasite growth remaining, % of DMSO control (lower = more inhibition): 6.55%
[3]; [7]
  parasite growth, % of control (lower = inhibition): 14.2%
[4]; [7]
  growth, % of control: 7.58%
[5]
  cell viability, % of control (lower = more cytotoxic): 0.71%
[6]
  viability (% of control): 0.746%

## Cc1c(NC(=O)OC[C@@H]2COCCN2)cn2ncnc(Nc3ccc4c(cnn4Cc4cccc(F)c4)c3)c12
[1]
  parasite growth, % of DMSO control: 5.88%
[2]; [7]
  parasite growth remaining, % of DMSO control (lower = more inhibition): 11%
[3]; [7]
  parasite growth, % of control (lower = inhibition): 24.7%
[4]; [7]
  growth, % of control: 11.2%
[5]
  cell viability, % of control (lower = more cytotoxic): 285%
[6]
  viability (% of control): 13.9%

## CNC(=O)c1ccccc1Nc1nc(Nc2ccc(N3CCOCC3)cc2OC)ncc1Cl
[1]
  parasite growth, % of DMSO control: 10.8%
[2]; [7]
  parasite growth remaining, % of DMSO control (lower = more inhibition): 10.3%
[3]; [7]
  parasite growth, % of control (lower = inhibition): 22.9%
[4]; [7]
  growth, % of control: 7.48%
[5]
  cell viability, % of control (lower = more cytotoxic): 18.7%
[6]
  viability (% of control): 7.05%

## Nc1ncnc2c1c(-c1cnc3[nH]ccc3c1)nn2C1CCCC1
[1]
  parasite growth, % of DMSO control: 6.52%
[2]; [7]
  parasite growth remaining, % of DMSO control (lower = more inhibition): 8.6%
[3]; [7]
  parasite growth, % of control (lower = inhibition): 8.28%
[4]; [7]
  growth, % of control: 2.85%
[5]
  cell viability, % of control (lower = more cytotoxic): 7.53%
[6]
  viability (% of control): 3.58%

## Cc1c(Cn2c(C)nc3c(C(=O)O)cc(N4CCOCC4)cc32)cccc1C(F)(F)F
[2]; [7]
  parasite growth remaining, % of DMSO control (lower = more inhibition): 93.9%
[3]; [7]
  parasite growth, % of control (lower = inhibition): 104%
[4]; [7]
  growth, % of control: 124%
[5]
  cell viability, % of control (lower = more cytotoxic): 52.8%
[6]
  viability (% of control): 70.7%

## CS(=O)(=O)c1ccc(-c2cnc(N)c(C(=O)Nc3ccccc3)n2)cc1
[1]
  parasite growth, % of DMSO control: 7.85%
[2]; [7]
  parasite growth remaining, % of DMSO control (lower = more inhibition): 9.88%
[3]; [7]
  parasite growth, % of control (lower = inhibition): 7.67%
[4]; [7]
  growth, % of control: 2.44%
[5]
  cell viability, % of control (lower = more cytotoxic): 99.6%
[6]
  viability (% of control): 41.5%

## CN[C@H]1CCc2cc(OC)c(OC)c(OC)c2-c2ccc(OC)c(=O)cc21
[1]
  parasite growth, % of DMSO control: 67.4%
[2]; [7]
  parasite growth remaining, % of DMSO control (lower = more inhibition): 90.5%
[3]; [7]
  parasite growth, % of control (lower = inhibition): 47.1%
[4]; [7]
  growth, % of control: 90.6%
[5]
  cell viability, % of control (lower = more cytotoxic): 24.2%
[6]
  viability (% of control): 11.6%

## C[C@H]1C[C@@H]2[C@@H]([C@@H](O)C[C@@]3(C)[C@H]2CC[C@]3(O)C(=O)CO)[C@@]2(C)C=CC(=O)C=C12
[2]; at 9.64 µM (top of the series)
  parasite growth remaining, % of DMSO control (lower = more inhibition): 93.1%
[2]; at 28.5 µM
  parasite growth remaining, % of DMSO control (lower = more inhibition): 84.7%
[3]; at 9.64 µM (top of the series)
  parasite growth, % of control (lower = inhibition): 62.6%
[3]; at 28.5 µM
  parasite growth, % of control (lower = inhibition): 62.7%
[4]; at 9.64 µM (top of the series)
  growth, % of control: 93.3%
[4]; at 28.5 µM
  growth, % of control: 57.2%
[5]
  cell viability, % of control (lower = more cytotoxic): 111%
[6]
  viability (% of control): 53.2%
